FBW7 activator – FBW7 E3 ligase activators, primary screen, biochemical, AlphaScreen, human. F-box/WD repeat-containing protein 7 (Homo sapiens), Q969H0. AlphaScreen FBW7–phospho-cyclin E peptide binding, activator screen. normalized activity (activation), % at 26.1 µM. 650,000 compounds, 0.13% hits; in the data active = normalized activity above about 1.9%;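 note: purified mutant Fbw7 with reduced substrate affinity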
MITF inh – MITF inhibitors, primary screen, biochemical, AlphaScreen, human; inhibition, % at 2.6 µM; 650,000 compounds, 0.91% hits; AlphaScreen MITF homodimerization, bead proximity signal; in the data active = inhibition above about 50%;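 note: 0% = vehicle wells with protein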
GPR151 ag – activators of human GPR151, primary screen, cell-based, PathHunter beta-arrestin, luminescence. G-protein coupled receptor 151 (Homo sapiens), Q8TDV0. PathHunter beta-arrestin GPR151 cells. activation, % at 11.2 µM. 650,000 compounds, 1% hits. AID 1508602, 2020; in the data active = activation above about 4.9%;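 note: 0% = median of compound wells and 100% = cells with positive control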
TEAD-YAP inh – TEAD-YAP interaction inhibition, primary screen, TEAD-YAP interaction inhibitor project, luminescence, HEK-TIYL cells. TEAD-Gal4/YAP UAS-luciferase luminescence. inhibition, % at 9.12 µM. 640,000 compounds, 1.4% hits. AID 1259422, 2018; in the data active = inhibition above about 32%;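 note: 0% = median of test compound wells and 100% = reference inhibitor wells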
GPR151 conf act – GPR151 activators, triplicate retest, confirmation, cell-based, PathHunter beta-arrestin, luminescence | GPR151 PathHunter beta-arrestin cells, 90 min; % of EA-reagent control over plate median | shares compounds with GPR151 ag | 6,700 tested, under 10 active | activation, % at 11.2 µM;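 active = mean percent activation across replicates above the confirmation screen cutoff of 4.91%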
GPR119 counter – GPR119 activators in beta-arrestin cells, counter-screen for GPR151 activator project, cell-based, PathHunter beta-arrestin, luminescence, triplicate; AID 1508611, 2020; activation, % at 11.2 µM; shares compounds with GPR151 ag; 6,700 compounds, 0.3% hits; 90 min; 0 = compound-well median, 100 = enzyme-acceptor control;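 active = mean percent activation in the counterscreen above 29.09%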;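 note: counterscreen on off-target GPR119 to flag nonselective hits from the GPR151 activator screen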
Target sequence (Q8TDV5 whole entry, looked up): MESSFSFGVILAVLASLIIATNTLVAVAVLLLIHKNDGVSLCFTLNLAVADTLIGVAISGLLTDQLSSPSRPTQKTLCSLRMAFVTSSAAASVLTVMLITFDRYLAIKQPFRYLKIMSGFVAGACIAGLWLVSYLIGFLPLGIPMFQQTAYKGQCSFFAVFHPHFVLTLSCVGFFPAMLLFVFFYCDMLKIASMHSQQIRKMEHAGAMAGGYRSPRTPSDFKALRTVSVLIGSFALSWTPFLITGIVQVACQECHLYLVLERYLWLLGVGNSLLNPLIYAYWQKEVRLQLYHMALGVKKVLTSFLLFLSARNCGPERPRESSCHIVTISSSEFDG
* hit, by the source's call. Shown are actives, neighbours in structure and some others; about 3.5% of the full set was active somewhere.

`CCOC(=O)N1CCN(C(=O)Nc2ccc(Cl)cc2Cl)CC1` gave FBW7 activator 0, MITF inh -29, GPR151 ag 5.1*, TEAD-YAP inh 6, GPR151 conf act 0 and GPR119 counter -8.
Screening COc1cccc(C(=O)Nc2nc3ccc(SC)cc3s2)c1OC returned FBW7 activator 0, MITF inh -15, GPR151 ag 5.0*, TEAD-YAP inh -14, GPR151 conf act 0 and GPR119 counter 8.
Screening O=C(c1cccnc1)N1CCN(S(=O)(=O)c2ccccc2[N+](=O)[O-])CC1 returned FBW7 activator 0, MITF inh -24, GPR151 ag 0 and TEAD-YAP inh -7.
CC(C)N(Cc1nc(-c2ccccc2)no1)C(=O)CN1C(=O)c2ccccc2C1=O was read as FBW7 activator 0, MITF inh 1, GPR151 ag 0 and TEAD-YAP inh -3.
For CCSc1nc2c(c(=O)n(C)c(=O)n2C)n1Cc1c(F)cccc1Cl the results were FBW7 activator 0, MITF inh 22, GPR151 ag 5.2*, TEAD-YAP inh 4, GPR151 conf act 0 and GPR119 counter -1.
`CN(C)CCNCCOCCOc1ccccc1-c1ccccc1` gave FBW7 activator 0, MITF inh 0, GPR151 ag -1 and TEAD-YAP inh 5.
For FC(F)(F)c1ccc(N/N=C/c2ccccc2)nc1 the results were FBW7 activator 0, MITF inh -191, GPR151 ag 0 and TEAD-YAP inh -29.
`COc1cc(/C=C2\SC(=S)NC2=O)ccc1OS(=O)(=O)c1ccccc1` gave FBW7 activator 0, MITF inh 11, GPR151 ag 7.9*, TEAD-YAP inh 18, GPR151 conf act 0 and GPR119 counter 6.
COc1cc(-c2c(C#N)c(N)n3c(nc4ccccc43)c2C#N)c(Cl)cc1O was read as FBW7 activator 1, MITF inh -5, GPR151 ag 3 and TEAD-YAP inh -1.
`Cc1ccc(-c2cc(C(F)(F)F)n3ncc(C(=O)NC(C)C)c3n2)cc1` gave FBW7 activator 0, MITF inh 5, GPR151 ag 5.0*, TEAD-YAP inh 1, GPR151 conf act 0 and GPR119 counter -5.
For COc1cc(OC)c(/C=N/N2CCN(Cc3cccc4ccccc34)CC2)c(OC)c1 the results were FBW7 activator -1, MITF inh 12, GPR151 ag 1 and TEAD-YAP inh 13.
`Cc1cc(N2CCOCC2)nc2ccc(NC(=S)NC3CC3)cc12` gave FBW7 activator 0, MITF inh 8, GPR151 ag -1 and TEAD-YAP inh 2.
`COc1cc(OC)c(C(=O)OCC#N)cc1OC` gave FBW7 activator 0, MITF inh 1, GPR151 ag 5.7*, TEAD-YAP inh 6, GPR151 conf act 0 and GPR119 counter 4.
For COc1cccc(-c2noc(-c3ccc([N+](=O)[O-])cc3)n2)c1 the results were FBW7 activator 0, MITF inh 18, GPR151 ag -2 and TEAD-YAP inh 3.
CC(=O)N/C(=C\c1ccccc1)C(=O)NC(C)(C)C was read as FBW7 activator 0, MITF inh -4, GPR151 ag 5.6*, TEAD-YAP inh 4, GPR151 conf act 0 and GPR119 counter -10.
CC(=O)Nc1ccc(S(=O)(=O)c2ccc(NC(C)=O)c([N+](=O)[O-])c2)cc1[N+](=O)[O-] was read as FBW7 activator 1, MITF inh 15, GPR151 ag 7.5*, TEAD-YAP inh 5, GPR151 conf act 1 and GPR119 counter 10.
For COc1cc(-c2nnc(COc3ncnc4sccc34)o2)cc(OC)c1OC the results were FBW7 activator 0, MITF inh 1, GPR151 ag 1 and TEAD-YAP inh 7.
Cc1ccc([N+](=O)[O-])c(OCCOCCN2CCc3ccccc3C2)c1 was read as FBW7 activator 0, MITF inh -2, GPR151 ag 5.7*, TEAD-YAP inh 11, GPR151 conf act 1 and GPR119 counter -4.
Screening C=C1c2cc(OC)ccc2NC(=O)N1CC returned FBW7 activator 0, MITF inh -7, GPR151 ag 5.5*, TEAD-YAP inh 12, GPR151 conf act -1 and GPR119 counter -16.
`CC(C)(C)Nc1nc(-c2cccc(Br)c2)cs1` gave FBW7 activator 0, MITF inh -4, GPR151 ag 7.5*, TEAD-YAP inh -21, GPR151 conf act 1 and GPR119 counter -9.
Cc1nc(Nc2ccc(NC(=O)Cn3cnc4ccccc43)cc2)cc(-n2cccn2)n1 was read as FBW7 activator 0, MITF inh -1, GPR151 ag 1 and TEAD-YAP inh 27.
`Cc1ccc(C(=O)NC(=S)NNc2nc3ccccc3[nH]2)cc1` gave FBW7 activator 0, MITF inh 15, GPR151 ag 5.3*, TEAD-YAP inh -5, GPR151 conf act 2 and GPR119 counter 8.
Screening CCOC(=O)N1CCC(NC(=O)C(=O)CC(=O)c2ccc(OC)cc2)CC1 returned FBW7 activator 0, MITF inh 4, GPR151 ag 5.4*, TEAD-YAP inh 13, GPR151 conf act 0 and GPR119 counter 13.
Screening C/C(CC(=O)Nc1cccc(Cl)c1C)=N\NC(=O)c1ccc([N+](=O)[O-])cc1Cl returned FBW7 activator 0, MITF inh 2, GPR151 ag 1 and TEAD-YAP inh 2.
Screening Cc1nn(Cc2ccc(F)cc2)c(C)c1N returned FBW7 activator 0, MITF inh -7, GPR151 ag 15*, TEAD-YAP inh -7, GPR151 conf act 1 and GPR119 counter 5.
Cc1cc(C)c(NC(=O)CSc2nc(C)cc(=O)[nH]2)c([N+](=O)[O-])c1 was read as FBW7 activator 0, MITF inh -1, GPR151 ag 8.2*, TEAD-YAP inh -11, GPR151 conf act -1 and GPR119 counter -11.
`CC(=O)c1ccc(OC(C)C)c(CSC(=N)N)c1` gave FBW7 activator 1, MITF inh 13, GPR151 ag 6.5*, TEAD-YAP inh 6, GPR151 conf act 0 and GPR119 counter 2.
